SMILES strings stand for the structures. Inconclusive results are not listed. Active and inactive are the calls of the source. Calls come from the whole dose curve; as a rule, active = well fitted cell-killing curve with a large enough effect; inconclusive = small, poorly fitted or top-dose-only effect, or effect the other way; inactive = no such curve, though single readings can be large or run the other way.
Potency is the fitted concentration of half-maximal effect.

This test can be described thus: Quantitative High-Throughput drug screen in 47 multiple myeloma cell lines against the NCATS MIPE library collection: PCM6_Riken cell viability assay (AID 1919870). Note: nearly all actives have a fitted effect of over 30% in size. The following applies: CellTiter-Glo ATP, 48 h; series mostly up to 45.8 µM. The source says:
PI: Beverly A. Mock Ph.D.
Laboratory of Cancer Biology and Genetics,
Center for Cancer Research, National Cancer Institute,
National Institute of Health, Bethesda, Maryland
Drug resistance and disease progression are common in multiple myeloma (MM) patients, underscoring the need for new therapeutic combinations. […] We hypothesized that effective combinations would reduce MYC expression and enhance p16 activity. […] These preclinical data identify potentially useful drug combinations for evaluation in drug-resistant MM and reveal potential mechanisms of combined drug sensitivity.
Described herein is the primary MIPE qHTS used to cherrypick compounds. Validated compounds were then further tested for potential synergistic activiy.
[1] Peat TJ, Gaikwad SM, Dubois W, Gyabaah-Kessie N, Zhang S, Gorjifard S, Phyo Z, Andres M, Hughitt VK, Simpson RM, Miller MA, Girvin AT, Taylor A, Williams D, D'Antonio N, Zhang Y, Rajagopalan A, Flietner E, Wilson K, Zhang X, Shinn P, Klumpp-Thomas C, McKnight C, Itkin Z, Chen L, Kazandijian D, Zhang J, Michalowski AM, Simmons JK, Keats J, Thomas CJ, Mock BA. Drug combinations identified by high-throughput screening promote cell cycle transition and upregulate Smad pathways in myeloma. Cancer Lett. 2023 Aug 1;568:216284. doi: 10.1016/j.canlet.2023.216284. Epub 2023 Jun 24. PMID: 37356470; PMCID: PMC10408729.
SEQUENCE No. (e.g., 1, 2, 3, etc.); […] (e.g., Cells, Incubation, Reagent, etc.); VALUE and DESCRIPTION.
1; Cells; 5 uL; white, solid bottom 1536-well Greiner assay plate.
2; Compounds; 23 nL; Kalypsis pin tool (Wako USA) equipped with a 1536-well pin head to transfer to the assay plates.
3; Incubation; 48 hours; 37C incubation.
4; Reagent;5uL; CellTiter Glo (Promega).
5; Detector; 425V; Luminescence; Viewlux PerkinElmer.
NOTES (numbers refer to Sequence numbers above)
1. The cell-based screening methods employed in this study were like those previously published. Briefly, the corresponding myeloma cell lines were screened in 1,536-well plates with 500 cells, 5-uL per well for inhibition of cell viability (assessed by measuring ATP levels with CellTiterGlo).
2. NCATS MIPE 4.0 library of approved and investigational drugs were added using the Kalypsis pin tool. Wells treated with DMSO only for 100% viability and media only for 0% viability were used as controls.
3. The assay plates were covered and incubated for 48 hours in a 37C, 5% CO2 incubator with controlled humidity.
4. After 48 hours, CellTilter-GloTM luminescent substrate mix (Promega) reagent was added to the assay plate and plates we incubated for 5 min at room temperature.
5. Signal was measured as median relative luminescence units on a ViewLux (PerkinElmer) multiplate reader.
[1] Heske CM, Davis MI, Baumgart JT, Wilson K, Gormally MV, Chen L, Zhang X, Ceribelli M, Duveau DY, Guha R, Ferrer M, Arnaldez FI, Ji J, Tran HL, Zhang Y, Mendoza A, Helman LJ, Thomas CJ. Matrix Screen Identifies Synergistic Combination of PARP Inhibitors and Nicotinamide Phosphoribosyltransferase (NAMPT) Inhibitors in Ewing Sarcoma. Clin Cancer Res. 2017 Dec 1;23(23):7301-7311. doi: 10.1158/1078-0432.CCR-17-1121. Epub 2017 Sep 12. PMID: 28899971; PMCID: PMC6636827.
For orientation: ATP-based viability assays read luminescence as a measure of living cells.
In the case of `CC(C)(C)c1cc(C(C)(C)C)c(NC(=O)c2c[nH]c3ccccc3c2=O)cc1O`, the Potency entry is “inactive”.

In the case of `COc1cc2c(Oc3ccc4[nH]c(C)cc4c3F)ncnc2cc1OCCCN1CCCC1`, the Potency is 2350 nM (active).

Turning to `CC(=O)OCCN1C(=O)c2c(C)nc3ccc(S(=O)(=O)N4CCOCC4)cc3c2C1=O`, the Potency entry was “inactive”.

Consider `CC(C)(C)NC(=O)[C@H]1CN(Cc2cccnc2)CCN1C[C@@H](O)C[C@@H](Cc1ccccc1)C(=O)N[C@H]1c2ccccc2C[C@H]1O`, for which the Potency is 8330 nM (active).

For `OCc1ccc(-c2ccc(-c3ccc(CO)s3)o2)s1`, the Potency is 7430 nM (active).

For `COc1cc2c(cc1-c1c(C)noc1C)ncc1[nH]c(=O)n([C@H](C)c3ccccn3)c12`, the Potency was 6620 nM (active).

Take `CC1COC2(CCN(c3nc(=O)c4cc(C(F)(F)F)cc([N+](=O)[O-])c4s3)CC2)O1` (stereo not given): the Potency entry was “inactive”.

Take `COC(=O)[C@]12CCC(C)(C)C[C@@H]1[C@@H]1C(=O)C=C3[C@@]4(C)C=C(C#N)C(=O)C(C)(C)[C@@H]4CC[C@@]3(C)[C@]1(C)CC2`: the Potency was 332 nM (active).

In the case of `C[C@]12CC[C@H](O)CC1=CCC1C2CC[C@]2(C)C(n3cnc4ccccc43)=CCC12` (stereo not given in full), the Potency entry is “inactive”.

For the compound `COC(=O)c1ccc2c(C(=Nc3ccc(N(C)C(=O)CN4CCN(C)CC4)cc3)c3ccccc3)c(O)[nH]c2c1`, the Potency is 2960 nM (active).

Consider `CC(C)(C)c1cnc(CSc2cnc(NC(=O)C3CCNCC3)s2)o1`, for which the Potency was 83.3 nM (active).

Take `CN1CCN(c2ccc3nc(-c4c(N)c5c(F)cccc5[nH]c4=O)[nH]c3c2)CC1`: the Potency is 2640 nM (active).

For `CNC(=O)c1ccc(N2C(=S)N(c3cnc(C#N)c(C(F)(F)F)c3)C(=O)C23CCC3)cc1F`, the Potency is 833 nM (active).

Regarding `CN(C)CC=CC(=O)Nc1cc2c(Nc3ccc(F)c(Cl)c3)ncnc2cc1O[C@H]1CCOC1`, the Potency was 1180 nM (active).

As for `CN1CCC(CNc2ccc3ncc(-c4cccc(OC(F)(F)F)c4)n3n2)CC1`, the Potency was 5900 nM (active).

As to `C1Cc2[nH]nc(-c3nn[nH]n3)c2C1`, the Potency entry is “inactive”.

In the case of `OCCCNc1cc(-c2ccnc(Nc3cccc(Cl)c3)n2)ccn1`, the Potency is 16.6 nM (active).

Regarding `CCC[C@H](NC(=O)C(C#N)=Cc1cccc(Br)n1)c1ccccc1`, the Potency is 1050 nM (active).

Turning to `COc1cc2c(Nc3ccc(NC(=O)c4ccccc4)cc3)ncnc2cc1OCCCN1CCOCC1`, the Potency is 16600 nM (active).

Take `COc1cc2nccc(Oc3ccc(NC(=O)C4(C(=O)Nc5ccc(F)cc5)CC4)cc3)c2cc1OC`: the Potency is 2960 nM (active).

For `COc1cccc(Nc2c(C(N)=O)cnc3c(C)cc(S(=O)(=O)c4cccc(C(=O)N(C)C)c4)cc23)c1`, the Potency entry is “inactive”.

On to `CCCCCCCCCC(=O)N[C@@H](Cc1c[nH]c2ccccc12)C(=O)N[C@H](CC(N)=O)C(=O)N[C@@H](CC(=O)O)C(=O)N[C@@H]1C(=O)NCC(=O)N[C@@H](CCCN)C(=O)N[C@@H](CC(=O)O)C(=O)N[C@H](C)C(=O)N[C@@H](CC(=O)O)C(=O)NCC(=O)N[C@H](CO)C(=O)N[C@@H]([C@@H](C)CC(=O)O)C(=O)N[C@@H](CC(=O)c2ccccc2N)C(=O)O[C@@H]1C`, for which the Potency result was “inactive”.

In the case of `C[C@@H](Oc1cc(-n2cnc3ccc(CN4CCN(C)CC4)cc32)sc1C(N)=O)c1ccccc1C(F)(F)F`, the Potency was 13200 nM (active).

On to `CCOC(=O)C1=C(C)NC2=C(C(=O)CC(C)(C)C2)C1c1ccc(-c2ccccc2)cc1` (stereo not given), for which the Potency was 20900 nM (active).

Regarding `CC(C)=CCCC(C)=CCCC(C)=CCSc1ccccc1C(=O)O`, the Potency is 6620 nM (active).

As for `CNC(=O)c1ccccc1Nc1nc(Nc2ccc(N3CCOCC3)cc2OC)ncc1Cl`, the Potency was 10500 nM (active).

Take `Cn1c(CNc2ccc(C(=N)N)cc2)nc2cc(C(=O)N(CCC(=O)O)c3ccccn3)ccc21`: the Potency entry was “inactive”.

Turning to `Cc1cc(Nc2nc(N[C@@H](C)c3ccc(F)cc3)c(C#N)cc2F)n[nH]1`, the Potency is 16600 nM (active).

`O=C(Nc1cc(C(F)(F)F)cc(C(F)(F)F)c1)c1cc(Cl)ccc1O`: the Potency was 1320 nM (active).

`O=C(c1cncc(Br)c1)N1CCC(N2CCCC2)CC1`: the Potency entry is “inactive”.

Consider `CC(C)Nc1cc(C(F)(F)F)cc2nc(NC(=O)c3cccnc3)nn12`, for which the Potency result was “inactive”.

In the case of `CC(=O)OCC(=O)[C@@]1(O)[C@H](C)C[C@H]2[C@@H]3C=C(C)C4=Cc5c(cnn5-c5ccccc5)C[C@]4(C)[C@@H]3[C@@H](O)C[C@@]21C`, the Potency is 3320 nM (active).

On to `O=C(O)c1ccc2c(c1)nc(Nc1cccc(Cl)c1)c1ccncc12`, for which the Potency was 2640 nM (active).

For the compound `CC(=O)Nc1nc(C)c(-c2ccc(Cl)c(S(=O)(=O)NCCO)c2)s1`, the Potency is 4690 nM (active).

In the case of `Cc1cc(N2CCOCC2)cc2[nH]c(-c3c(NC[C@@H](O)c4cccc(Cl)c4)cc[nH]c3=O)nc12`, the Potency was 332 nM (active).

In the case of `Nc1ccccc1NC(=O)c1ccc(CNC(=O)OCc2cccnc2)cc1`, the Potency is 1660 nM (active).

`O=C(C=Cc1c(C(=O)O)[nH]c2cc(Cl)cc(Cl)c12)Nc1ccccc1`: the Potency entry was “inactive”.

In the case of `CC(O)C1C(=O)N2C(C(=O)O)=C(SC3CNC(C(=O)N(C)C)C3)C(C)C12` (stereo not given), the Potency entry was “inactive”.

Regarding `Nc1ccccc1NC(=O)c1ccc(CNc2nccc(-c3cccnc3)n2)cc1`, the Potency is 2350 nM (active).

For `c1ccc2c(CCNc3ccc(Nc4ccncc4)cc3)c[nH]c2c1`, the Potency is 20900 nM (active).

The record behind these values is PubChem BioAssay (NCATS).
